Values joined by “and” are separate entries in the source; they are usually repeats but may differ in a detail not shown here. Equal entries are not always repeated. Among all 320,000 compounds or so, about 22,000 (6.9%) were called active. Where a call stands in place of a potency, no number is given. Another 27% or so got no clear call; they are omitted. Calls come from the whole dose curve; as a rule, active = well fitted inhibition curve with a large enough effect; inconclusive = small, poorly fitted or top-dose-only effect, or another doubt; inactive = no such curve, though single readings can be large or run the other way. The sample as a whole holds a higher share of actives than the screen did. Where a structure was tested more than once in an assay, its records may differ in their call.
Test: Primary qHTS for delayed death inhibitors of the malarial parasite plastid, 96 hour incubation
Conditions: P. falciparum luciferase reporter growth; series mostly up to 28.7 µM
How it was run: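 Compounds incubated with erythrocytes infected by luciferase-expressing P. falciparum (2% hematocrit, 0.05% parasitemia final) for 96 hours, 37 C in 5% CO2. Growth inhibition scored as decreased luciferase luminescence.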
Potency is the fitted concentration of half-maximal effect.

Row | Structure (SMILES) | Potency
1 | COc1ccccc1CNC(=O)CCCn1c(=O)c2ccccc2n(CC(=O)NC2CCCC2)c1=O | 4.65 µM (active)
2 | COC(=O)c1ccc(COc2ccc(C#N)cc2)o1 | inactive
3 | O=C(COC(=O)c1ccccc1F)Nc1cc(S(=O)(=O)N2CCOCC2)ccc1N1CCCC1 | inactive
4 | CCOC(=O)CN(C)S(=O)(=O)c1ccc(-c2cc(C(=O)OC)sc2C(F)(F)F)cc1 | inactive
5 | COc1cccc(N(C(=O)c2snc(C(N)=O)c2N)C(C(=O)NCC2CCCO2)c2c[nH]c3ccccc23)c1 (stereo not given) | inactive
6 | CS(=O)(=O)N1CCc2cc(C(=O)Nc3ccccc3Br)ccc21 | inactive
7 | Cc1c(NC(=O)c2c([N+](=O)[O-])cnn2C)c(=O)n(-c2ccccc2)n1C | inactive
8 | O=C(NNc1ccccc1Cl)C(O)(c1cccc(C(F)(F)F)c1)c1cccc(C(F)(F)F)c1 | 2.62 µM (active)
9 | O=S(=O)(Nc1ccc(Cl)cn1)c1cnc(Cl)c(Br)c1 | inactive
10 | C/C(=N\Nc1nncc2ccccc12)c1ccc(Cl)c([N+](=O)[O-])c1 | inactive
11 | COc1ccc(OC)c(C(O)c2nc3ccccc3n2C)c1 (stereo not given) | inactive
12 | N#Cc1c(-c2ccccc2)c(-c2ccccc2)n[nH]c1=O | inactive
13 | COc1ccc(-c2cc(C(=O)N(C)CC(=O)Nc3ccccc3Cl)c3ccccc3n2)cc1OC | 9.28 µM (active)
14 | CC(O)c1nc2c(c(=O)n(C)c(=O)n2C)n1C (stereo not given) | inactive
15 | CC(=O)c1ccc(NC(=O)CCNS(=O)(=O)c2cc(Br)cnc2N)cc1 | inactive
16 | CN(c1ccccc1)S(=O)(=O)c1ccc(Cl)c(C(=O)NCCc2c[nH]c3ccccc23)c1 | 9.28 µM (active)
17 | CCc1cccc(C)c1N(C(=O)Cn1c(CO)nc2ccccc21)C(C)COC (stereo not given) | inactive
18 | O=C(O)c1ccc2c(=O)n3c(nc2c1)/C(=C/c1ccc(Cl)c([N+](=O)[O-])c1)CC3 | inactive
19 | COc1ccc(NS(=O)(=O)c2ccc(C)c(C(=O)NNC(=O)c3csc(N4CCOCC4)n3)c2)cc1 | inactive
20 | CCCCOc1ccc(-c2nnc(-c3ccco3)o2)cc1 | inactive
21 | O=CN1CCN(C(=O)c2ccc3c(c2)OCO3)CC1 | inactive
22 | COc1cc(-c2c(-c3ccc4c(c3)OCO4)noc2C)ccc1F | inactive
23 | Nc1ccc(Cl)c(S(=O)(=O)Nc2ccccc2Cl)c1 | inactive
24 | COc1cc(-c2nnc(NC(=O)C3=COCCO3)o2)cc(OC)c1OC | inactive
25 | O=C1NS(=O)(=O)c2ccccc21 | inactive

Row | Structure (SMILES) | Potency
26 | Cc1nc2ccccc2cc1C(=O)N/N=C/c1ccc([N+](=O)[O-])cc1 | inactive
27 | COc1ccc(CNC(=O)Cc2ccc(-c3ccccc3)cc2)cc1OC | inactive
28 | Cc1nnc(SCCCn2c(N3CCCCC3)nc3c2c(=O)[nH]c(=O)n3C)s1 | 2.08 µM (active)
29 | CCOc1ccc(C(C)=O)cc1COC(=O)CN1C(=O)NC2(CCCC2)C1=O | 5.22 µM (active)
30 | CN1CCc2cc3c(cc2[C@H]1[C@@H]1OC(=O)c2c1ccc1c2OCO1)OCO3 | inactive
31 | Cc1nonc1C1CCCN1C(=O)c1cc(COc2cccc(C(F)(F)F)c2)on1 (stereo not given) | inactive
32 | COc1cccc(NC(=O)CN(C)CC(=O)c2c(N)n(Cc3ccccc3)c(=O)n(C)c2=O)c1 | inactive
33 | C/C(=N\NC(=S)NC(C)C)c1ccc(C(C)(C)C)cc1 | 3.7 µM (active)
34 | COc1ccc(Cn2c(=S)[nH]c3cc(C(=O)NCCCN4CCOCC4)ccc3c2=O)cc1 | inactive
35 | CCCCc1ccc(NC(=S)NCCCN2CCOCC2)cc1 | inactive
36 | COc1ccc(CNC(=O)C(C)NCc2ccccc2Cl)cc1 (stereo not given) | inactive
37 | CCCc1cc(=O)[nH]c(SCC(=O)c2c(N)n(CC(C)C)c(=O)n(C)c2=O)n1 | inactive
38 | N#Cc1ccsc1NC(=O)CN1CCN(S(=O)(=O)c2cc(Cl)ccc2Cl)CC1 | 4.15 µM (active)
39 | CCN(C(=O)COC(=O)CCOc1cccc(C)c1)c1c(N)n(Cc2ccccc2)c(=O)[nH]c1=O | inactive
40 | COc1ccccc1Cn1c(CO)nc2ccccc21 | inactive
41 | COc1cccc(CN(C)CC2CCCN(CCc3ccc(Cl)cc3)C2)c1OC (stereo not given) | 2.94 µM (active)
42 | CCOC(=O)C1(CCOc2ccccc2)CCN(C(=O)c2cncs2)CC1 | 9.28 µM (active)
43 | Cc1nc2ncnn2c(C)c1CCC(=O)N1CCN(C(=O)c2ccco2)CC1 | inactive
44 | COc1ccc(CCNC(=O)CCc2cn(C)c3ccccc23)c(OC)c1 | inactive
45 | CC1CC(C)CN(C(=O)CCNC(=O)Cn2cnc3ccccc3c2=O)C1 (stereo not given) | inactive
46 | COc1ccc(N2CCN(CCNC(=O)CCN3C(=O)COc4ccccc43)CC2)cc1 | inactive
47 | Cc1ccc(NC(=O)NCC(c2cccnc2)N2CCOCC2)cc1 (stereo not given) | inactive
48 | CNc1nc(-c2ccccc2)cc(-c2ccccc2)n1 | inactive
49 | CC(=O)O[C@]1(C(C)=O)CC[C@H]2[C@@H]3C=C(C)C4=CC(=O)CC[C@]4(C)[C@H]3CC[C@@]21C | 11.7 µM (active)
50 | C/C=N/N(c1ccccc1)c1ccccc1 | inactive

Row | Structure (SMILES) | Potency
51 | COc1ccccc1OCC(=O)Nc1ccccc1C(=O)NC1CC1 | inactive
52 | OCC(CO)NC1C[C@](O)(CO)[C@@H](O)[C@H](O)[C@H]1O (stereo not given in full) | inactive
53 | COc1ccccc1-c1nnc(SCC(=O)Nc2ccccc2)o1 | inactive
54 | CC1CC(C)(C)CC2(C1)NC(=O)N(CC(=O)Nc1nccs1)C2=O (stereo not given) | inactive
55 | CN(Cc1ccccc1)C(=O)COc1ccccc1 | inactive
56 | O=C(CNc1ccc(F)cc1F)NC(=O)NCc1ccco1 | inactive
57 | CC1=NN(C(=O)CCc2ccccc2O)C(O)(C(F)(F)F)C1 (stereo not given) | inactive
58 | CCN1C(=O)[C@@H]2[C@@H](c3ccc(-c4ccc(OC)cc4)c(OC)c3)N3CCC[C@@]3(C(=O)OC)[C@@H]2C1=O | 10.4 µM (active)
59 | O=C(Cn1cnc2ccccc21)Nc1ccccc1-c1ccccc1 | inactive
60 | O=C(NCc1cccnc1)C12CC3CC(CC(C3)C1)C2 | inactive
61 | O=C1c2ccccc2C(Nc2ccc3c(c2)OCCO3)N1Cc1ccco1 (stereo not given) | 4.65 µM (active)
62 | O=c1c(-c2ccccc2)coc2c(CN3CCOCC3)c(O)ccc12 | inactive
63 | Cc1nnc(NC(=O)/C=C/c2ccco2)s1 | inactive
64 | COc1ccc(/C=C(\C#N)C(=O)NCCCn2ccnc2)cc1 | inactive
65 | Cc1ccccc1C(=O)N1CCC(C(=O)Oc2ccc(C#N)cc2)CC1 | inactive
66 | CCCN(CC(=O)Nc1ccccc1OC)C(=O)CCC(=O)c1ccc(F)cc1 | inactive
67 | Cc1ccc2nc(-c3ccc(Br)cc3)cn2c1 | inactive
68 | Cc1ccc(-c2nn(-c3ccccc3)cc2C(=O)NCCCN2CCCC2=O)cc1 | inactive
69 | Cc1n[nH]c(=O)c2c(NC(=O)CSc3cc(Cl)ccc3Cl)oc(C)c12 | inactive
70 | COc1ccc(Cl)cc1-n1c(C)cc(C(=O)OCC(=O)N2CC(=O)Nc3ccccc32)c1C | 4.15 µM (active)
71 | COc1ccc(S(=O)(=O)N2CCN(C(=O)N(C)C)C2C)cc1 (stereo not given) | inactive
72 | COc1ccc(N(CC(=O)Nc2cccc3ccccc23)S(C)(=O)=O)c(OC)c1 | inactive
73 | CCOc1ccc(C(=O)NC2CCN(C(=O)Nc3ccccc3OC)CC2)cc1 | inactive
74 | Cc1ccc(OCCC(=O)OCC(=O)N2c3ccccc3NC(=O)C2(C)C)cc1 | inactive
75 | C[C@H](NC(=O)C1CC(=O)N(c2ccc3c(c2)OCO3)C1)C(=O)NCc1ccco1 (stereo not given in full) | inactive

Row | Structure (SMILES) | Potency
76 | CCOc1ccc2[nH]c3nc(SCC(=O)NC4CCCC4)nnc3c2c1 | inactive
77 | COc1ccc(N2C(=O)C3CCCN3C2c2cc(OC)c(OC)cc2OC)cc1 (stereo not given) | inactive
78 | CN(CC(=O)Nc1ccc(F)cc1)CC(=O)Nc1ccc(Cl)c(S(=O)(=O)N2CCOCC2)c1 | inactive
79 | CN(CC(=O)Nc1ccccc1Cl)C(=O)c1ccccc1SCC(=O)N1CCCC1 | inactive
80 | COCCNc1ncnc2c1nc1n2CCCC1 | inactive
81 | CC(NC(=O)CN(C)S(=O)(=O)c1ccc(F)cc1)C1CC2CCC1C2 (stereo not given) | inactive
82 | CC(C)(C)c1ccc(/C=C/C(=O)NCCCn2ccnc2)cc1 | inactive
83 | Cc1cc(N=Nc2ccc3ccccc3c2)ccc1O | inactive
84 | CN(CC(=O)NCCN1CCOCC1)S(=O)(=O)c1ccc(F)cc1 | inactive
85 | Cn1cc(/C=C/C(=O)N2CCCC(C(=O)c3ccc(C(F)(F)F)cc3)C2)cn1 (stereo not given) | 10.4 µM (active)
86 | COc1cccc(C(=O)Nc2nnc(S(=O)(=O)N3CCCCC3)s2)c1 | inactive
87 | CCN1C(=NCc2ccc(OC)cc2)N[C@@H](CCc2ccccc2)[C@H](C(=O)NCc2ccc(OC)cc2)[C@H]1C | inactive and 5.22 µM (active)
88 | Clc1ccc(C(Cn2ccnc2)OCc2ccsc2Cl)c(Cl)c1 (stereo not given) | 6.75 µM (active)
89 | NNC(=O)c1cccc(COCC(F)(F)C(F)F)c1 | inactive
90 | CCn1c(-c2ccoc2C)n[nH]c1=S | inactive
91 | Cc1ccc(S(=O)(=O)N2CCN(C)CC2)cc1 | inactive
92 | CCc1ccc(NC(=O)CSc2nc3ccccc3c(=O)n2CCN2CCOCC2)cc1 | inactive
93 | CN1CCC[C@@H]1CCO[C@](C)(c1ccccc1)c1ccc(Cl)cc1 | 15.1 µM (active)
94 | Cc1ccc(S(=O)(=O)N2CC(O)C[C@H]2C(=O)OCC(=O)Nc2ccc(N3CCOCC3)cc2)cc1C (stereo not given in full) | inactive
95 | COc1ccc(CCN=C2SCC(=O)N2C)cc1OC | inactive
96 | Cn1nccc1/C=N\NC(=O)c1ccc(Cl)cc1 | inactive
97 | COc1cccc(N2CC(NS(=O)(=O)c3ccc(Cl)cc3)CC2=O)c1 (stereo not given) | inactive
98 | COc1ccc(CCNC2=CC(=O)CC(C)(C)C2)cc1 | inactive
99 | S=C(NCCC1=CCCCC1)Nc1ccccc1 | 0.586 µM (active)
100 | CC(C)C(=O)NCC(c1cccs1)S(=O)(=O)c1ccc(F)cc1 (stereo not given) | inactive
